a7 integrin act: activates integrin-mediated alleviation for muscular dystrophy; alpha7betagal myoblasts, beta-gal FDG fluorescence, 48 h; Potency, µM (doses to about 38.3 µM), most hits filed as activators; 350,000 compounds, 0.064% hits; active means well fitted activation curve with a large enough effect; inconclusive means small, poorly fitted or top-dose-only effect; inactive means no such curve, though single readings can be large or run the other way; further: nearly all actives have a fitted effect of over 60% in size
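alpha7betagal+/- myoblasts (passage 13, 250/well) treated 48 h at 37C with compounds at 1:260 dilution of DMSO stock. Lysed, then beta-galactosidase activity read as FDG fluorescence (ex 480/em 540) after 30 min, with pre-read for autofluorescence.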
D3 ag: activates the human D3 dopamine receptor | P35462 | D3R DiscoveRx beta-arrestin cells, luminescence, 90 min | max activation, % | 410,000 compounds, 0.58% hits | AID 652048; in the data active means max activation above about 30%
Target sequence (P35462 whole entry, looked up): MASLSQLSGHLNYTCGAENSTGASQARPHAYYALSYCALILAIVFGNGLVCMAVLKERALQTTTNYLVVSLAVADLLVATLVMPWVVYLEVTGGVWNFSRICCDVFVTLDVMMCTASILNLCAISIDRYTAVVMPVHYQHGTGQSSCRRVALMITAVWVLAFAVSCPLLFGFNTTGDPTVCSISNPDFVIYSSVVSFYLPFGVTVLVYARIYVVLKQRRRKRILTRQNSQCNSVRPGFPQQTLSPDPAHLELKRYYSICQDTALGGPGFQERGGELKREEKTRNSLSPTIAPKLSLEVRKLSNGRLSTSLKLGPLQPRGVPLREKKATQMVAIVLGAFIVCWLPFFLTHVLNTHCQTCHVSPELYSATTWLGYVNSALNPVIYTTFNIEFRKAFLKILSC
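Agonist-mode cell screen: cells plated at 1500/well and incubated overnight at 37 °C, then exposed to library compounds for 90 min at 37 °C. Detection reagent was added for 30–60 min at room temperature, and luminescence was read.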
DRD3 antagonist: blocks the human D3 dopamine receptor; P35462; D3R cells, DiscoveRx beta-arrestin luminescence, antagonist mode; hits give low values; max response, negative = inhibition, %; 360,000 compounds, 2.5% hits; AID 652054; in the data active means max response below about -50%; inconclusive means no clear call, values can overlap the other calls
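Cells expressing the human receptor were seeded at 1500 cells/well, incubated overnight at 37 degrees C in 5% CO2, then exposed to library compounds with dopamine controls for 90 minutes at 37 degrees C before luminescent detection.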
Of the large screens only hits and unclear results are named; the others gave an inactive call. In the library only some 2.9% were active in any assay of this set; here they are far more common.

Cc1cc(OCC(=O)NNC(=O)c2ccncc2)ccc1C(C)C	none
OCCC1CN(CCCc2ccccc2)CCN1CCc1ccccc1 (centres undefined)	none
COc1ccc(S(=O)(=O)N(C)CC(=O)Nc2ccccc2SC)cc1	none
Fc1ccc(-c2cnn3c(-c4ccncc4)ccnc23)cc1	none
O=C(CN1C(=O)C2C3C=CC(C3)C2C1=O)OCC(=O)c1ccc(Cl)c([N+](=O)[O-])c1 (centres undefined)	DRD3 antagonist -70
COc1ccccc1NC(=O)CN1CCCCCC1	none
Cn1c(=O)c2c(nc(CN3CCN(Cc4ccccc4)CC3)n2Cc2ccc(Cl)cc2)n(C)c1=O	none
CCCCSCCCNC(=O)C1CCN(Cc2nc(-c3cccc(Br)c3)oc2C)CC1	none (no result: a7 integrin act, DRD3 antagonist)
CCC(c1nnnn1C1CCCC1)N1CCN(c2cccc(OC)c2)CC1 (centres undefined)	none
Cc1nn(CC(=O)NCCCN2CCC(Cc3ccccc3)CC2)c(=O)c2cc(-c3ccccc3)nn12	DRD3 antagonist -87.8
Nc1ccccc1SC(CC(=O)c1ccccc1)c1cccc([N+](=O)[O-])c1 (centres undefined)	DRD3 antagonist inconclusive
O=C(CCN1C(=O)c2ccccc2C1=O)NCCC1=CCCCC1	none
CSc1cccc(NC(=O)c2ccc(CN3CCc4ccccc4C3)cc2)c1	DRD3 antagonist -96
O=C(COc1ccc(Br)cc1)N1CCCCCC1	DRD3 antagonist -58.7
CNC(=O)NC(=S)NC(=O)c1ccc(OC)cc1	DRD3 antagonist -72.2
Cc1ccc(C(=O)Sc2cccccc2=O)cc1	DRD3 antagonist -94.1
FC(F)Oc1ccc(NC(=S)N2CCc3ccccc32)cc1	none
C=CCn1c(N)c(C(=O)OCC)sc1=S	none
CCn1ccnc1CNC(=O)c1ccc2oc(C(C)C)nc2c1	none
COc1cccc(-n2c(=O)c3sc4ccccc4c3n(CC(=O)NC3CCCCC3)c2=O)c1	none (no result: a7 integrin act, DRD3 antagonist)
OC(CNCc1ccccc1)COc1ccccc1 (centres undefined)	none
NC(c1csc(Nc2ccc(C(F)(F)F)cn2)n1)C1CCCCC1 (centres undefined)	DRD3 antagonist -53 (no result: a7 integrin act)
CC(=O)c1ccc(S(=O)(=O)NC2CCSc3ccccc32)cc1 (centres undefined)	DRD3 antagonist inconclusive
Cc1cc(NC(=O)COC(=O)CCS(=O)(=O)c2cc(Cl)ccc2Cl)no1	none
COCc1cc(=O)n2[nH]c(C)c(-c3ccc(Cl)cc3)c2n1	DRD3 antagonist -60.5
COc1ccc(C(=O)Nc2ccccc2CCC2CCCCN2C)cc1 (centres undefined)	none (no result: a7 integrin act, DRD3 antagonist)
OCc1nnn(-c2ccccc2)c1CO	none
CC(OC(=O)C1CC(=O)N(Cc2ccccc2)C1)C(=O)Nc1ccc(F)cc1Cl (centres undefined)	DRD3 antagonist inconclusive
COc1ccc(C(CNC(=O)c2oc3ccc(Br)cc3c2C)N2CCCCC2)cc1 (centres undefined)	DRD3 antagonist -76
COc1ccc(/C=C/CN2CCCC(CO)(Cc3cccc(Cl)c3)C2)cc1 (centres undefined)	DRD3 antagonist -60
O=C(Nc1ccc(O)c2c(=O)cc(-c3ccccc3Cl)oc12)c1ccc(F)cc1	none
CCOC(=O)CN(C(=O)CSc1nnc(CNc2ccc(F)cc2)o1)c1ccccc1	DRD3 antagonist -80
Cc1ccc2c(C)nc(N/C(N)=N/S(=O)(=O)c3ccccc3)nc2c1	none
Cc1cc(C)c(C#N)c(SCCS(=O)(=O)Cc2ccccc2)n1	DRD3 antagonist -84.4
COc1ccc(CNC(=O)C(c2ccc(C)o2)N(Cc2cccs2)C(=O)Cc2cccs2)cc1 (centres undefined)	DRD3 antagonist -57
Cc1ccc(/C=N/Nc2nncn2N)cc1	none
Cc1ccc2nc(N3CCN(c4ccc(F)cc4)CC3)c3nnnn3c2c1	none (no result: a7 integrin act, DRD3 antagonist)
CCn1c(CN2CCCCC2)nc2cc(S(=O)(=O)N3CCCCC3)ccc21	DRD3 antagonist -81.1
CCOC(=O)N1CCC(NC(=O)c2cc(C(=O)NCc3ccc(F)cc3)ccc2CO)CC1	none
CCOc1ccccc1NC(=S)NCC1CCCO1 (centres undefined)	none
O=C(NCC1CCN(Cc2cccc(Cl)c2)CC1)Nc1cc(Cl)ccc1Cl	none (no result: a7 integrin act, DRD3 antagonist)
COC(=O)C1CCN(c2ccc([N+](=O)[O-])cc2)CC1	none
CCCN1CCC(C(=O)NC(c2ccc(F)cc2)c2ncccc2C)CC1 (centres undefined)	DRD3 antagonist -57 (no result: a7 integrin act)
COc1cc(C(C)=O)ccc1OCC(O)CN1CCN(c2ccc(C)cc2C)CC1 (centres undefined)	DRD3 antagonist -66.8
O=S(=O)(c1ccc(Cl)cc1)N1CCN(c2ccccn2)CC1	none
COc1cccc(/C=N/NC(=O)NC23CC4CC(CC(C4)C2)C3)c1O	DRD3 antagonist -61.8
Cc1cccc(C(=O)Nc2nc3c(s2)CCCC3)c1	none (no result: a7 integrin act, DRD3 antagonist)
COc1ccc(NC(=O)C2CCN(C(=O)Nc3ccccc3)CC2)cc1S(=O)(=O)N(C)C	DRD3 antagonist -67
Cc1cccc2c1N(CCCOc1ccc(C(C)(C)C)cc1)C(=O)C2=O	none
Cc1c(C(=O)NC(=S)Nc2cccnc2)cccc1[N+](=O)[O-]	DRD3 antagonist -64.6
O=C(COC(=O)CCC1CCCC1)Nc1ccc(F)cc1Cl	none
Oc1ccc(Br)cc1/C=N/n1c(COc2ccccc2)n[nH]c1=S	none
Cc1ccc(OCCCN2CCC(C(O)(c3ccccc3)c3ccccc3)CC2)cc1	none (no result: a7 integrin act)
Cc1cc(C(=O)NCCc2ccccc2)ccc1[N+](=O)[O-]	DRD3 antagonist -55
Cc1cc(=O)[nH]c(SCC(=O)Nc2ccc(N3CCCCC3)cc2)n1	none
O=[N+]([O-])c1ccc(CN2CCN(c3ccccc3)CC2)o1	none
CCN(C(=O)COC(=O)c1cccc(C)c1[N+](=O)[O-])c1c(N)n(Cc2ccccc2)c(=O)[nH]c1=O	none
CC1(C)S[C@@H]2[C@H](NC(=O)Cc3ccccc3)C(=O)N2[C@H]1C(=O)O (tested in a mixture with another compound)	none (no result: a7 integrin act, DRD3 antagonist)
CC(C)n1nc(C(=O)OCC(=O)c2c[nH]c3ccccc23)c2ccccc2c1=O	D3 ag 59.2
COc1ccc2c(C)c(C)c(=O)oc2c1OC	none
O=C(CN1CCC(C(O)(c2ccccc2)c2ccccc2)CC1)Nc1ccccc1	none
O=C(NCc1ccco1)C1CCCN1S(=O)(=O)c1ccc2ccccc2c1 (centres undefined)	none
COc1cccc(CN2CCNC(=O)C2CC(=O)NCCCn2ccnc2)c1 (centres undefined)	none
CC(=O)Oc1ccc2oc(/C=C/N(C)C)c([N+](=O)[O-])c2c1	DRD3 antagonist -80.1
O=C(O)CSc1nnc(-c2cccc(S(=O)(=O)N3CCOCC3)c2)n1-c1ccc(F)cc1	none
COc1ccc(N2CCN(C3=CC(=O)N(c4cccc(Cl)c4)C3=O)CC2)cc1	none
CCc1ccccc1NC(=O)NC1CC2CCC(C1)N2Cc1ccco1 (centres undefined)	DRD3 antagonist inconclusive
COc1ccc(C(=O)N/C(=C/c2cccs2)c2nc3ccccc3[nH]2)cc1OC	none
COc1ccccc1C(c1nnnn1Cc1ccccc1)N1CCN(C2CCCC2)CC1 (centres undefined)	DRD3 antagonist -58
COc1ccc(-c2cc(C(=O)NCCN3CCOCC3)c3ccccc3n2)c(OC)c1	DRD3 antagonist -55
CC(=O)Nc1ccc(C=NNC(=O)C2CC2)cc1	none
CCOC(=O)C1CCN(Cc2ccc(N(C)C)cc2)CC1	DRD3 antagonist -51
O=C(c1cccc(F)c1)N1CCC(N2CCCCCC2)CC1	DRD3 antagonist -73.6

Compound activity (PubChem)
